Mac1 fbg enh: increases human CD11b/CD18 adhesion to fibrinogen | P05107+P11215 | K562 CD11b/CD18 adhesion to fibrinogen, ATPlite luminescence | activation, % at 10 µM | 93,000 tested, 0.07% active;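 active = 10 µM primary screen giving 50% or more activity, confirmed by 40% or more on retest at that dose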
CD11b adhes inh: CD11b/CD18-fibrinogen binding inhibition; P05107+P11215; K562 CD11b/CD18 adhesion to fibrinogen, ATPlite luminescence; Mn2+ added to activate the integrin; inhibition, % at 10 µM; 93,000 tested, 0.54% active; AID 1497;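 active = primary inhibition of 50% or more at 10 µM, then 40% or more on retest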
CYP2C19 activ: increases human CYP2C19 enzyme activity. AID 1025. activation factor at 5 µM. 96,000 tested, under 10 active. recombinant CYP2C19, luciferin-H EGE luminescence; active compounds read high; 0 = fully inhibited enzyme, 1 = untreated enzyme. P33261;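 active = activation factor of at least 2 at 5 µM in the primary screen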;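 also: 0 = wells with 2.5 mM tranylcypromine and 1 = vehicle-only wells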
CYP2C9 inhib: inhibitors of human CYP2C9 | P11712 | 96,000 tested, 20% active | inhibition, % at 5 µM | CYP2C9 Supersomes, luciferin-H conversion, luminescence | AID 777;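 active = blocking of liver enzyme CYP2C9 beyond about 50% at 5 µM, limit read from the data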
Target sequence (P11712 whole entry, looked up): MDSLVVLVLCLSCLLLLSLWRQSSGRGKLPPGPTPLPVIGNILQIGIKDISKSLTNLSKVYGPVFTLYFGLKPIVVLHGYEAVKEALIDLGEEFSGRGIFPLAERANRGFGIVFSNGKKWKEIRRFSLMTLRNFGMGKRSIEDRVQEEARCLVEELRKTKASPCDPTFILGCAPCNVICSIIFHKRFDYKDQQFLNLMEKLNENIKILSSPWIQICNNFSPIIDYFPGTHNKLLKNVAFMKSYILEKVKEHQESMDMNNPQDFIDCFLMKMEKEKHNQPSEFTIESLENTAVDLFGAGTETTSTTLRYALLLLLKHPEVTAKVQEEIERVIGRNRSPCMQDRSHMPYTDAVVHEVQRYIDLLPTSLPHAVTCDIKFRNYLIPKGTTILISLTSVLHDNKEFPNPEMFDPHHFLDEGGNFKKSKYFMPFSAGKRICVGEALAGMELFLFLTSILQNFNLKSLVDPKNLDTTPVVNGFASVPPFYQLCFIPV
CYP2C9 activ: CYP2C9 (human) activation. recombinant CYP2C9, luciferin-H conversion, luminescence; active compounds read high; factor 1 = untreated enzyme, 0 = blocked. activation factor at 5 µM. 96,000 tested, 1.4% active;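 active = activation factor of 2 or more for CYP2C9 at a 5 µM dose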;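 also: 0 = sulfaphenazole-blocked wells and 1 = vehicle-only wells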
CYP2C19 inhib: inhibitors of human CYP2C19; P33261; inhibition, % at 5 µM; 96,000 tested, 21% active; CYP2C19 Supersomes, luciferin-H EGE luminescence, 30 min;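 active = CYP2C19 inhibition above a set limit at 5 µM in the primary screen, cut at about 50% in these data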;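 also: plate controls were negative control wells for no effect and 2.5 mM tranylcypromine positive control for full effect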
* marks the source's active call; other numbers are inactive results. Most compounds without a hit are left out; they make up all but 28% or so of the library.

For O=C(CSc1nc(C2CC2)nc2sc3c(c12)CCCC3)NCc1ccco1 the results were Mac1 fbg enh 53, CD11b adhes inh 6, CYP2C19 activ 1.1, CYP2C9 inhib -4, CYP2C9 activ 1 and CYP2C19 inhib -15.
For CCCN1CCC(NC(=O)Nc2ccc(OC)c(OC)c2)CC1 the results were Mac1 fbg enh -3, CD11b adhes inh -9, CYP2C19 activ 1, CYP2C9 inhib 1, CYP2C9 activ 1 and CYP2C19 inhib 4.
For O=C1Nc2ccccc2/C1=C/C(=O)c1cccs1 the results were Mac1 fbg enh -3, CD11b adhes inh 5, CYP2C19 activ 0.7, CYP2C9 inhib -153, CYP2C9 activ 2.5* and CYP2C19 inhib 32.
For CCn1nc(C(=O)OC(C(=O)c2c[nH]c3ccccc23)c2ccccc2)c2ccccc2c1=O (stereo not drawn) the results were Mac1 fbg enh 8, CD11b adhes inh 13, CYP2C19 activ 0.7, CYP2C9 inhib 74*, CYP2C9 activ 0.3 and CYP2C19 inhib 34.
`CCOc1ccc(N(C(C)C(=O)NC(C)CC)S(C)(=O)=O)cc1` (stereo not drawn) gave Mac1 fbg enh -3, CD11b adhes inh 3, CYP2C19 activ 0.7, CYP2C9 inhib 25, CYP2C9 activ 0.8 and CYP2C19 inhib 28.
Screening CCCc1cc(C(=O)Cc2ccc(F)cc2)c(O)cc1O returned Mac1 fbg enh -5, CD11b adhes inh 95*, CYP2C19 activ 0, CYP2C9 inhib 100*, CYP2C9 activ 0 and CYP2C19 inhib 98*.
COc1ccc(C2C(C#N)=C(N)N3C(=C2C#N)Sc2ccccc23)cc1 (stereo not drawn) was read as Mac1 fbg enh 28, CD11b adhes inh -12, CYP2C19 activ 0.9, CYP2C9 inhib 18, CYP2C9 activ 0.8 and CYP2C19 inhib 8.
`CCOc1ccccc1NC(=O)N1CCC(NC(=O)c2ccccc2C)CC1` gave Mac1 fbg enh -1, CD11b adhes inh -10, CYP2C19 activ 0.9, CYP2C9 inhib -132, CYP2C9 activ 2.3* and CYP2C19 inhib 7.
Screening COc1ccc(OC)c(NS(=O)(=O)c2ccc(N3CCCC3=O)cc2)c1 returned Mac1 fbg enh -6, CD11b adhes inh 28, CYP2C19 activ 0.1, CYP2C9 inhib 19, CYP2C9 activ 0.8 and CYP2C19 inhib 95*.
O=C(OCCN=C1NS(=O)(=O)c2ccccc21)C1CC(=O)N(c2ccc3ccccc3c2)C1 (stereo not drawn) was read as Mac1 fbg enh -2, CD11b adhes inh -4, CYP2C19 activ 0.7, CYP2C9 inhib -34, CYP2C9 activ 1.3 and CYP2C19 inhib 31.
O=C(NCc1ccco1)c1cc2nc(C3CC3)cc(C(F)(F)F)n2n1 was read as Mac1 fbg enh 0, CD11b adhes inh -15, CYP2C19 activ 0.9, CYP2C9 inhib 28, CYP2C9 activ 0.7 and CYP2C19 inhib 6.
Screening CC(=O)c1ccc(N2CCN(C(=O)COc3ccc(F)cc3)CC2)c(F)c1 returned Mac1 fbg enh 0, CD11b adhes inh -8, CYP2C19 activ 0.5, CYP2C9 inhib 48, CYP2C9 activ 0.5 and CYP2C19 inhib 53*.
Screening CCCCN(C(=N)N1CCCCC1)c1nc(C)c([N+](=O)[O-])c(=O)[nH]1 returned Mac1 fbg enh 6 and CD11b adhes inh -9.
Screening CSc1c(-c2ccccc2)nc2ccc(Cl)cc2c1C(=O)O returned Mac1 fbg enh 0, CD11b adhes inh 1, CYP2C19 activ 1, CYP2C9 inhib 81*, CYP2C9 activ 0.2 and CYP2C19 inhib 2.
For CCSC1=C(C#N)C(c2ccc(OC)c(OC)c2)CC(=O)N1 (stereo not drawn) the results were Mac1 fbg enh 1, CD11b adhes inh -2, CYP2C19 activ 0.4, CYP2C9 inhib 27, CYP2C9 activ 0.7 and CYP2C19 inhib 63*.
`O=C(CCCCCNS(=O)(=O)c1ccc(Br)cc1)NCCN1CCOCC1` gave Mac1 fbg enh -1, CD11b adhes inh -22, CYP2C19 activ 1.1, CYP2C9 inhib 2, CYP2C9 activ 1 and CYP2C19 inhib -11.
Cc1onc(-c2ccccc2)c1C(=O)Nc1sc2c(c1C#N)CCC2 was read as CYP2C19 activ 1, CYP2C9 inhib 68*, CYP2C9 activ 0.3 and CYP2C19 inhib 4.
Screening O=C(NCCC1=CCCCC1)C1CCCN(c2nc3ccccc3o2)C1 (stereo not drawn) returned CYP2C19 activ 0.6, CYP2C9 inhib 51*, CYP2C9 activ 0.5 and CYP2C19 inhib 45.
Cc1ccc(Cn2nnc3c(=O)[nH]c(C4CCN(S(=O)(=O)c5ccccc5)CC4)nc32)cc1 was read as CYP2C19 activ 0.7, CYP2C9 inhib 79*, CYP2C9 activ 0.2 and CYP2C19 inhib 31.
